Results reported in the supplement of paper PMC6555819.

test system: PPARg:RXRa 90nM:30nM, anti-RXR (NR concentration 90 nM, RXRa partner concentration 30 nM); assay: PBM binding z-score (relative to random genomic background probes); higher = stronger binding; sequences stand for … in GC…GCGATTGACAGCGTAGAATGAAGG
Method in brief: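 Antibodies against each partner of ligand-free nuclear receptor dimers (one per run) detected binding on custom Agilent 4×180K protein-binding microarrays after 1 h incubation. The double-stranded probes had 34-nt variable regions carrying direct-repeat seeds, single-nucleotide variants, half-site ablations and random human genomic background sequences. Binding z-scores, from regression-normalized fluorescence, use the random background probes as reference.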

Sequence | PBM binding z-score
TCTCGGAGGACACGAAAGTCAGAGCTTTCCAGAG | 1.24
TCAGACAGGTGAAGTTAACTCAGGTACGCAGTCG | 2.75
CCTAGTTGATCAGGAGGTCACACACCGGATATGA | 1.99
ACAGATAGGTGATGAAGGTAACTCAGGCTATCAT | 0.624
GTTATTAGTTGAAAGGGCAACCGAATGATTCTCG | 5.47
AATACAGGGTCACTAGGGCAGAGTAGGTACGAAT | 6.46
GATACAGGGTCAAGTCCAGAGTACGCGTATTGAT | 4.33
CGTCAAAGTCCAACTAAGGTAACGTAAAGCACGC | 0.18
CTCGAAAGGTCGGTTGAGATGAGTATACGGATAA | 0.615
CCGACTGGTGCATAAGGTTACCATAAGCCAGCCC | 0.705
TCTTGTAGATCAATAGAGGTTAAGATAGTGCGCT | 2.03
ACTAGCAGGCCAAGTTTGGCTCACTCAAACAAAG | -0.715
ATAATGAGGTTATTAAGATCAGGGAATTGCGGTC | 1.5
TCTTGTAGATCAATAGAGGTTATGAAAGTGCGCT | 2.41
ATCACTAGGTAAAGTTCAGTGAAAGATCGATAGA | 2.7
CGAACGAGGGCATGAGTTCATAGCAAATGCCGAT | 2.23
CCTTACGGGTCACGAGGGTATAGCACGACGAGCG | 5.26
CCGACTGGGGCAAGGTTACCATTACGCACAGCCA | 2.4
TTACCAAGGTGAAAGGTCGTGGATGCACGCCTTG | 8.54
CCAGACATGTGAGAAGGTAACTCAGCCTCGATTA | -0.419

Sequence | PBM binding z-score
TCTATTAGTTGAAGGGCAATCGACGAGTCCGTTT | 2.67
ATCGAAAGGTCGTGAGGTGAGTATACAGAAAGGC | 3.28
TGTCAAAGTTCAAAGGTAATGTAAGTATCCACAC | 7.6
ATCGAGAGGTCGACGAGGTGAGTATACACCGTTT | 1.52
TAGCCTAGGTCAGATCGGCCCAGTATACGCTATA | 0.142
GGAACGAGGGCAAGCTGATAGCAGAGTTTGATGG | 0.3
CCTATTAGTTGACCATAAGTGCAACCGAAGCTCG | 0.574
CCTAGTTGGTCAAGGTCACAGACGCTATAGGTAC | 2.79
ATTAGTTGGTCAGCTGAGGTCACACACAATTCGG | 2.13
AGAACGAGGGCACGCTGAGTTGATCGCAGAGTAG | 0.789
CCGAGTAGGTTATCGGGCATTCAGGCAACGGTGA | 1.54
TCTAGTTGGTCAAAGGTCGCACACTCGAAATGCG | 10.8
TCTGCTAGGTCAACGATGGTCAGCTGATCTGCTA | 2.66
CGAACTAGGTCATTGACATGACAGTGAATAGTAA | 6.29
ATCTCTAGGTAAAGATAGCTCAGTGAATGCAAAT | 0.317
TCTTGTGGATCAACAGGAGGTTAAGAAAGATCGA | 1.87
TGAATGAGGTTAAAGATGAGGGAACGTGGCGTCG | 4.35
TGAATGAGGTTAAAGATCAGCGAACGTGGCGTCG | 6.67
CCAGTCAGGTGAGAAGGTAACTCAGCCTCGATTA | 0.619
TCTTGTAGATCAATAGAGGTTACGAAAGTGCGCT | 2.24
